hDAT+cocaine – changed hDAT dopamine uptake under cocaine IC80, either direction, primary screen, cocaine antagonist project, cell-based, LLC-PK1 hDAT, [14C]-dopamine uptake, MLSMR | Sodium-dependent dopamine transporter (Homo sapiens), Q01959 | LLC-PK1 hDAT cells, [14C]-dopamine uptake with cocaine IC80; actives deviate in either direction | B-score at 10 µM | 110,000 compounds, 1.3% hits | AID 449768, 2010;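 active means Z score or B-score, a plate-position-corrected score, falls beyond the plate's 99.7% confidence bounds, in either direction; inactive means both scores lie inside the 99.7% bounds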;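 further: scored against the spread of the other compound wells on the same plate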
D1 mod – D1 CRE-luciferase signal change, two-sided – cell-based, HEK293 D1, dopamine EC30, D1 allosteric modulator project, primary screen; dopamine EC30 potentiation; actives deviate in either direction; B-score at 10 µM; D(1A) dopamine receptor (Homo sapiens), P21728; AID 641, 2007; 58,000 compounds, 5.9% hits;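 active means luminescence count or its row- and column-corrected plate score outside the 99.7% band of the plate's sample wells, on either side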
Target sequence (P21728 whole entry, looked up): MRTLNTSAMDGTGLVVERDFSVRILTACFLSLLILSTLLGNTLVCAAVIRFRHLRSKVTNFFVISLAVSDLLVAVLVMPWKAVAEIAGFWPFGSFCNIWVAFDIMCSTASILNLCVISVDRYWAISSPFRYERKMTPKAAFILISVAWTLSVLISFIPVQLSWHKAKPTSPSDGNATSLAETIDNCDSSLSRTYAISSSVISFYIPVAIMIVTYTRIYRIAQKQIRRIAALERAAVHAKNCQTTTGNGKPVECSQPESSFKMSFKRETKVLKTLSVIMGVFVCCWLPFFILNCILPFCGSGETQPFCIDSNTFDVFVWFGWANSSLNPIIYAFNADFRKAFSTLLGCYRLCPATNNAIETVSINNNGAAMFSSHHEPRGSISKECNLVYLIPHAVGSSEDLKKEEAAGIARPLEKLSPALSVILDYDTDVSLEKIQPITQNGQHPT
BAP1 block – inhibitors of BAP1 deubiquitinase, primary screen, biochemical, Ub-AMC fluorescence, kinetic. 72,000 compounds, 0.48% hits. Ubiquitin carboxyl-terminal hydrolase BAP1 (Homo sapiens), Q92560. AID 436, 2006. calls only at 20 µM. recombinant BAP1, Ub-AMC hydrolysis fluorescence kinetic; hits give low values;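 active means activity remaining at or below 50% of control, provided the compound also passes the data quality filters; inactive means the rest, including low values that fail the filters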;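 further: 100% = DMSO wells rate and 0% = substrate alone blank rate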
D1 PAM confirm – D1 receptor positive allosteric modulators, retest, confirmation, cell-based, HEK293 D1, CRE-luciferase, duplicate | dopamine EC30 potentiation; hits give high values | luminescence at 10 µM | shares compounds with D1 mod | 2,200 compounds, 88% hits;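 active means luminescence in either of two replicates above the same-plate mean plus 3 SD of the low-dose dopamine control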
D1 ag no DA – D1 receptor agonism without dopamine, confirmation, mechanism study for D1 allosteric modulator project, cell-based, HEK293 D1, CRE-luciferase, secondary assay 1. shares compounds with D1 mod. luminescence, no dopamine; hits give high values. luminescence at 10 µM. 1,900 compounds, 0.8% hits. AID 646, 2007; in the data active means luminescence above about 3900
Isoprot counter – alters isoproterenol CRE-luciferase response in HEK293 cells | luminescence at 10 µM | shares compounds with D1 mod | HEK293 D1 CRE-luciferase, isoproterenol EC30 counter-screen; hits give high values | 2,200 compounds, 63% hits;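 active means luminescence in either replicate above plate mean of wells with a partly effective reference agonist dose plus 3 SD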;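 further: isoproterenol raises cAMP through native beta-adrenoceptor Gs so signal bypasses D1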
* marks the source's active call; other numbers are inactive results; i = inactive; x = not tested or not shown. This excerpt belongs to a sample that is enriched for hits.

SMILES | hDAT+cocaine | D1 mod | BAP1 block | D1 PAM confirm | D1 ag no DA | Isoprot counter
COc1ccc(-c2noc(COc3ccc4ccccc4c3Br)n2)cc1OC | 1.7 | 3.7* | i | 8636* | 1540 | 3180
COc1ccc(CNc2n[nH]c(NCc3ccc(OC)c(OC)c3)n2)cc1OC | 0.34 | 1.9 | i | x | x | x
COc1ccccc1CC(=O)N1CCCCC1 | x | x | i | x | x | x
O=C(NCc1ccco1)c1ccc(Cn2c(=O)c3ccccc3n(Cc3ccc(Cl)cc3)c2=O)cc1 | 0.9 | x | x | x | x | x
O=C1CC(c2ccc3c(c2)OCO3)c2cc3c(cc2N1)OCCO3 (centres undefined) | -2.8* | 11* | i | 11940* | 1824 | 4100*
Cc1nc2c(sc3nc4c(cc32)COC(C)(C)C4)c(=O)n1Cc1ccccc1 | 0.75 | x | x | x | x | x
CCCc1cc2c(c(NC(C)=O)n1)c(=O)oc1ccccc12 | 1.1 | 7.9* | i | 21272* | 1716 | 4588*
COc1ccc(-c2nnc3sc(C4CCCCC4)nn23)cc1OC | 1.6 | 15* | i | 20172* | x | 14084*
Clc1ccccc1-c1nnc2sc(-c3ccncc3)nn12 | -0.81 | 4.1 | i | x | x | x
CCOC(=O)c1cc(-c2ccc(C)o2)nn1CCC#N | 0.15 | 5.6* | x | 19640* | 1728 | 3844*
Cc1cc(-c2ccccc2)n(-c2cc(N3CCOCC3)ncn2)n1 | x | x | i | x | x | x
CCCC(=O)Nc1c2c(nn1-c1ccc(OC)cc1)CS(=O)C2 (centres undefined) | -1.2 | 3.2* | i | 5968 | 1700 | 2448
Cc1c2c(nc3c(C)cccc13)OC(C)C2 (centres undefined) | -0.18 | -0.072 | i | x | x | x
O=CN1Cc2[nH]c3ccccc3c2N(c2ccc(Cl)cc2)C1=O | -1.4 | 9* | i | 10080* | 1192 | 2796
c1ccc2c(c1)ccc1nnc(SCc3ccc4c(c3)OCCO4)n12 | 0.4 | x | x | x | x | x
CCOC(=O)c1ccc2nc(NC(=O)c3cccs3)sc2c1 | 0.085 | -0.85 | x | x | x | x
Clc1cccc(-c2nc3ccccc3c3nc4ccccc4n23)c1 | x | x | i | x | x | x
CC1Cc2nc(SCC(N)=O)n(Cc3ccccc3)c(=O)c2S1 (centres undefined) | -0.42 | 2.2 | i | x | x | x
c1ccc2nc3ccccc3nc2c1 | -1.1 | x | x | x | x | x
Cc1nc2c(=O)[nH]ccc2[nH]1 | x | x | i | x | x | x
CCOC(=O)c1c(C)oc2cc(Br)c(O)c(Br)c12 | 0.36 | 7.9* | i | 9840* | 1808 | 2832
COCCCNc1nc2ccccc2nc1NS(=O)(=O)c1cccs1 | -0.75 | 2.8* | i | 10820* | 1644 | 3056
O=C(Nc1nc(-c2ccc(Oc3ccccc3)cc2)cs1)c1cc(Cl)ccc1[N+](=O)[O-] | x | x | i | x | x | x
NS(=O)(=O)c1ccc(CCNC(=O)C2CCCCN2S(=O)(=O)c2ccccc2)cc1 (centres undefined) | -0.12 | 3.5* | i | 5988 | 1656 | 2696
COc1ccc2oc(=Nc3ccccc3OC)c(C(=O)NC(C)=O)cc2c1 | x | x | i | x | x | x
SMILES | hDAT+cocaine | D1 mod | BAP1 block | D1 PAM confirm | D1 ag no DA | Isoprot counter
Cc1cccc(C2CC(c3ccccc3)Nc3nc(N)nn32)c1 (centres undefined) | -0.48 | 18* | i | 16344* | 1564 | 4316*
Cc1cc(C)c2cc(C(c3nnnn3C3CCCC3)N3CCOCC3)c(=O)[nH]c2c1 (centres undefined) | -0.41 | 0.56 | x | x | x | x
c1cncc(-c2cc(-c3ccncc3)nc3ccc4ccccc4c23)c1 | x | x | i | x | x | x
O=C1N=C(c2ccccc2)C(c2ccccc2)N1 (centres undefined) | -0.34 | 8.8* | x | 22264* | 20356* | 3332*
Brc1ccccc1OCCCCCN1CCCC1 | 0.026 | x | x | x | x | x
Clc1ccc(OCCN2CCCCC2)c(Cl)c1 | 0.092 | x | x | x | x | x
COc1cc(N/C(=N/S(=O)(=O)c2ccccc2)c2ccccc2)ncn1 | 0.16 | 6.4* | x | 14612* | 1720 | 2724
COC(=O)C1=C(C)NC2=C(C(=O)CCC2)C1c1ccc(OC)cc1 (centres undefined) | x | x | i | x | x | x
Cc1cc(C)cc(-c2nnc(SCC(=O)NCc3cccs3)o2)c1 | 0.12 | 0.25 | i | x | x | x
CCn1c(SCC(=O)Nc2ccc3c(c2)OCO3)nc2ccccc21 | -0.85 | x | x | x | x | x
Nc1nc(-c2ccco2)nc(N2CCCCC2)n1 | -0.55 | 10* | i | 14860* | x | 2796*
CC(C)OC(=O)c1cccc(C(=O)Nc2ccc(I)cc2)n1 | x | x | i | x | x | x
Cc1nc2ccccc2nc1N1CCOCC1 | -1.2 | x | x | x | x | x
COc1ccc(CN(C2CCCC2)S(=O)(=O)c2ccc(-n3cnnn3)cc2)cc1OC | 1.9 | 5.5* | i | 10040* | 1604 | 3256
Cc1nnc2n(C3CCCCC3)c(=O)c3c4c(sc3n12)COC(C)(C)C4 | 2.9 | x | i | x | x | x
N#CC1=C(N)Oc2n[nH]c(-c3ccccc3)c2C1c1cccnc1 (centres undefined) | -0.015 | 1.8 | i | x | x | x
COc1ccc(CCNC(=O)C2CCN(C(=O)N(C)C)CC2)cc1OC | -0.27 | 1.5 | i | x | x | x
CCOc1ccccc1NC(=O)c1c(NC(=O)c2ccccc2Cl)sc2c1CCCC2 | x | x | i | x | x | x
Cn1cccc1Cc1nnc(SCC(=O)Nc2ccc(F)cc2)n1CCc1ccccc1 | -1.1 | -0.027 | i | x | x | x
COc1nc(NCCc2ccc(OC)c(OC)c2)nc(OC)n1 | 0.69 | 2 | i | x | x | x
O=[N+]([O-])c1cc(S(=O)(=O)Nc2cc3c4c(oc3c3ccccc23)CCCC4)ccc1Cl | x | x | i | x | x | x
COc1ccc(NC(=O)c2ccccc2NC(=O)CN2C(=O)c3ccccc3C2=O)cc1 | x | x | i | x | x | x
N/C(=N/O)c1nc(N2CCCC2)nc(N(c2ccccc2)c2ccccc2)n1 | -2.3 | 7.2* | i | 13376* | 1828 | 4252*
Cc1ccc(-n2ncc(C#N)c2/N=C/N2CCCCCC2)cc1 | 0.46 | 20* | i | 17800* | 1536 | 4284*
N#Cc1c2n(c3c(=O)n(Cc4ccccc4Cl)cnc13)CCCCC2 | 0.13 | 8.6* | i | 11076* | 1496 | 4408*
O=C(NCc1ccco1)c1cccc2ccccc12 | -0.81 | -0.052 | i | x | x | x
